# Screening data from PubChem BioAssay.
# The list is not random: actives were taken first. Their share in the collection is about 0.38%.
# TR SRC2 fluor cs: counter-screen for TRb-SRC2 inhibitors: fluorescence interference; TRb/SRC2 Texas Red total fluorescence interference; Potency, µM (highest dose often 106 µM); 280,000 compounds, 0.29% hits; AID 1479; active means well fitted curve in either direction with a large enough effect; inconclusive means small, poorly fitted or top-dose-only effect
#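 Human TRβ ligand-binding domain (0.6 uM) and Texas Red SRC2 peptide (20 nM) in Tris buffer with 1 uM T3 and 5% DMSO were incubated with pinned compound for 5 hr at ambient temperature. Total fluorescence was computed as S + 2P (555/632 nm).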
# USP2a block: blocks human ubiquitin-specific protease USP2a | O75604 | USP2 core, Ub-CHOP2 coupled fluorogenic reporter, 485/531 | Potency, µM (series often up to 38.3 µM), usual class: inhibitors | 330,000 compounds, 0.01% hits
#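 Deubiquitinase activity read as fluorescence (485/531 nm) after Ub-CHOP2 cleavage activates the enterokinase reporter on its substrate; USP2 core 10nM, Ub-CHOP2 and substrate 25nM each, 30min compound preincubation then 60min RT; data normalized to NEM, curves fitted.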
# Eya2 phos inh: blocks the phosphatase activity of human Eya2; O00167; recombinant Eya2, OMFP fluorescence dephosphorylation (OMFP is methylfluorescein phosphate); Potency, µM (doses to about 76.9 µM), most hits filed as inhibitors; 330,000 compounds, 0.006% hits; AID 488837
#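 Eya2 protein (added as 0.2 uM solution) was preincubated with compound for 10 min at ambient temperature in 50 mM HEPES pH 7.5, 50 mM NaCl, 5 uM MgCl2, 0.05% BSA, 1 mM DTT. OMFP (added at 50 uM) then reacted 10 min; fluorescence read at 485/525 nm.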
# TSHR antagonist: antagonists of human thyroid stimulating hormone receptor; P16473; TSHR-expressing cells, TSH-stimulated cAMP HTRF, 2 h; stronger effect = lower value; activity change, negative = inhibition, % at 11.5 µM; 330,000 compounds, 0.2% hits; AID 504810;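 active means activity change below a set negative limit, meaning inhibition stronger than a set level, cut at about -70% in these data; inconclusive means activity change between two set negative limits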
# Target sequence (P16473 whole entry, looked up): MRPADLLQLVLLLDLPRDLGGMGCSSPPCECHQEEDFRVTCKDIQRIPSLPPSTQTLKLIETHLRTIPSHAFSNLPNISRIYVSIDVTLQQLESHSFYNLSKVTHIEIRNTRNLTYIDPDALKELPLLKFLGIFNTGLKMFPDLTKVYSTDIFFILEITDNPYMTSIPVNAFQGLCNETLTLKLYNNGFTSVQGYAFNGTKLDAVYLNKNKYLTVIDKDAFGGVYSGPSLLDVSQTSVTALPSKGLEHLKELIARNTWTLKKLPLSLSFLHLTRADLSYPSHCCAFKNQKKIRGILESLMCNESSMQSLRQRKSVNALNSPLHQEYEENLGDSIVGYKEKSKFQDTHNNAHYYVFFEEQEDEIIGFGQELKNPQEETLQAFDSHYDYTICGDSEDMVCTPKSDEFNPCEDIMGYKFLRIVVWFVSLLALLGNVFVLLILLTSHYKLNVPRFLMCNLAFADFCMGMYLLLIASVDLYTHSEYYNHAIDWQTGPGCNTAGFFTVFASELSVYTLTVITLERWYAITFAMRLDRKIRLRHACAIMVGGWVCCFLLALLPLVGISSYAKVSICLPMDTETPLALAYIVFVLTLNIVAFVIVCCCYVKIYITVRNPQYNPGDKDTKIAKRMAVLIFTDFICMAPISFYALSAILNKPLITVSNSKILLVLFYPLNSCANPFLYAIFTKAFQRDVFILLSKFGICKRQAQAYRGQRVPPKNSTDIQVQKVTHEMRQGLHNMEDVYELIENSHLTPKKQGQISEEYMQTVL
#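 Antagonism was scored as loss of TSH-driven cAMP in TSHR cells, stimulated with 4nM TSH (EC80) for 2 hours at 37 deg C and detected by homogeneous HTRF competition immunoassay.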
# CBFb RUNX1 block: blocks binding between human CBF-beta and RUNX1 | Q01196+Q13951 | AlphaScreen CBFb-His/RUNX1-biotin binding, biochemical | Potency, µM (top dose mostly 59.8 µM), most hits filed as inhibitors | AID 1477 | 230,000 tested, under 10 active
#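 AlphaScreen binding: CBFb-His and RUNX1-biotin (30 nM each) preincubated 20 min, compound added for 15 min, then nickel and streptavidin beads for 90 min, all at room temperature. Disruption of the interaction by any mechanism counts as activity.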
# TRb-SRC2 inh: disrupts binding of human TR beta to SRC2 | TRbeta-SRC2 peptide binding, fluorescence polarization; receptor liganded with 1 µM T3 | Potency, µM (highest dose often 106 µM), hits mostly inhibitors | 280,000 compounds, 0.065% hits; further: nearly all actives have a fitted effect of over 50% in size
#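 Human TRb LBD (0.6 uM) plus Texas Red-labeled SRC2 peptide (20 nM), 1uM T3, 5% DMSO, 5 hr at ambient temperature. Decreased polarization (555/632 nm) flags inhibition; data normalized to free and bound peptide controls.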
# Hits are given with their value; 0 = inactive; ? = inconclusive; - = no result shown; [ ] = dose if it differs, or a comment. Unless noted, the call rests on the fitted dose curve; in most records, active means well fitted curve in the direction sought with a large enough effect; inconclusive means small, poorly fitted or top-dose-only effect, or another doubt; inactive means no such curve, though single readings can be large; an effect the other way counts as inactive or inconclusive.
SMILES,TR SRC2 fluor cs,USP2a block,Eya2 phos inh,TSHR antagonist,CBFb RUNX1 block,TRb-SRC2 inh
CCCOc1ccccc1C1C(C(=O)Nc2ccccc2)=C(C)Nc2nnnn21 (stereo not given),0.1µM[quencher],-,-,-,-,0
COc1cc(CNc2ccc(O)cc2)cc(Br)c1OCc1ccccc1F,0,0,0,0,0,0
CS(=O)(=O)c1ccc(N2CCN(c3ccccn3)CC2)c([N+](=O)[O-])c1,-,0,0,-114,-,-
C=C(C)C(=O)OCCOCCOCCOC(=O)C(=C)C,0,-,-,-,-,0
COc1ccccc1N1CCN(S(=O)(=O)CCNC(=O)COc2ccc(C(C)C)cc2)CC1,0,-,-,-,-,0
N[C@@H]1[C@@H](O)[C@H](O)[C@@H](CO)O[C@H]1O,0,-,-,-,-,0
CC(C)CC(=O)n1nc(-c2cccnc2)nc1NCc1ccc(F)cc1,0.089µM[quencher],-,-,-,-,0
O=C(O)c1cc(O)c2c(c1)[C@@H]([C@H]1c3cc(C(=O)O)cc(O)c3C(=O)c3c(O[C@@H]4O[C@H](CO)[C@@H](O)[C@H](O)[C@H]4O)cccc31)c1cccc(O[C@@H]3O[C@H](CO)[C@@H](O)[C@H](O)[C@H]3O)c1C2=O,-,2µM,?,-79,-,-
CCOC(=O)c1ccc(NC(=O)C(CC)Sc2nc3ncccc3[nH]2)cc1 (stereo not given),0,-,-,-,-,0
CCSc1ncc(Cl)c(C(=O)Nc2nc3ccc(OC)cc3s2)n1,2.5µM[quencher],-,-,-,-,?
O=C(O)c1ccc(Nc2cc(Cl)c3nonc3c2[N+](=O)[O-])cc1,0,0,0,0,0,0
N#C/C(=C\c1ccc(Oc2ccc(C(F)(F)F)cc2[N+](=O)[O-])cc1)c1nc2ccccc2[nH]1,0,0,0,-71,0,0
CCSc1ncc(Cl)c(C(=O)Nc2nc3ccc(S(C)(=O)=O)cc3s2)n1,35µM[quencher],-,-,-,-,0
CC(=O)Nc1cc(OC(C)=O)c2nonc2c1OC(C)=O,0,0,0,-74,-,1.6µM
CCCCC(CC)COC(=O)/C=C\C(=O)OCC(CC)CCCC (stereo not given),0,-,-,-,-,0
Cc1ccc(Cl)cc1N1CCN(C(=O)Cn2nc(C)n3c(cc4sccc43)c2=O)CC1,79µM[quencher],-,-,-,-,0
COc1ccc(C(=O)Nc2ccc(N3CCOCC3)c(C(F)(F)F)c2)cc1OC,11µM[quencher],-,-,-,-,0
COc1ccc(CCNCc2ccc3c(c2)n(C)c(=O)n3C)cc1OC,89µM[quencher],-,-,-,-,0
CC(C)C1Nc2ccc(C(=O)N3CCN(c4ccccn4)CC3)cc2NC1=O (stereo not given),-,0,0,-113,-,-
CC(CCO)Nc1nc2c(c(=O)n(C)c(=O)n2C)n1Cc1cccc(Br)c1 (stereo not given),0,0,0,0,0,0
O=C1C(Cl)=C(Nc2ccccc2)C(=O)c2ccccc21,0,0,0,0,0,0
Cc1ccc(C(=O)CCS(=O)(=O)c2ccc(Br)cc2)cc1,-,0,0,0,-,-
O=C(CCN1C(=O)c2ccccc2Sc2ncccc21)Nc1ccc(F)cc1,0,-,-,-,-,0
CC[n+]1c(/C=C/Nc2ccccc2)sc2ccccc21,45µM[fluorescent],0,0,0,0,?
Cc1ccc(S(=O)(=O)NCc2ccc3c(c2)cc(C)n3C)cc1,45µM[fluorescent],0,0,0,0,?
SMILES,TR SRC2 fluor cs,USP2a block,Eya2 phos inh,TSHR antagonist,CBFb RUNX1 block,TRb-SRC2 inh
O=S(=O)(Nc1ccc(O)c(Sc2nc3ccccc3s2)c1)c1cc(Cl)ccc1Cl,0,-,-,-,-,0
CC1=[N+](C)c2c(ccc3cccnc23)C1(C)C,11µM[fluorescent],0,0,0,-,25µM
N/C(Cc1ccc([N+](=O)[O-])cc1)=N\OC(=O)Cc1ccc(Cl)cc1,0,0,0,-77,0,0
CC1CCc2c(sc3nnn(CC(=O)Nc4cccc(C(F)(F)F)c4)c(=O)c23)C1 (stereo not given),?,-,-,-,-,0
O=c1[nH][nH]c(C(F)(F)F)c1C=Nc1ccccc1,0,0,0,0,0,0
Cc1ccc(S(=O)(=O)CCC(=O)c2cccc([N+](=O)[O-])c2)cc1,-,0,0,-105,-,-
COc1cccc(C2=Nn3c(nnc3-c3ccccc3C)SC2)c1,0,-,-,-,0,0
C=CC(=O)OCCOc1ccccc1,0,-,-,-,-,?
C#CCn1c(=O)c2c(nc(/C=C/c3cccc(OC)c3)n2C)n(CCCOP(=O)(O)O)c1=O,0,-,-,-,0,0
O=C(CNS(=O)(=O)c1ccc2ccccc2c1)OCC(=O)c1ccc(Br)s1,0,0,0,0,0,0
CCCCOC(=O)CC(CC(=O)OCCCC)(OC(C)=O)C(=O)OCCCC,0,-,-,-,-,0
COc1cc(OC)cc(-n2nnnc2SCC(=O)NC2CCCC2)c1,0,0,0,0,0,0
COc1ccccc1OCCCn1c(C2CC(=O)N(c3ccc(F)cc3)C2)nc2ccccc21 (stereo not given),0,-,-,-,-,0
Cc1ccc(/C=N/NC(=O)c2nn(C)cc2Cl)cc1,0,0,0,0,0,0
O=C(CCS(=O)(=O)c1ccc(Br)s1)Nc1c(F)cccc1F,398µM[quencher],-,-,-,-,?
N#C/C(=C\c1ccc(OCc2ccc(Cl)cc2Cl)cc1)c1nc2ccccc2[nH]1,282µM[quencher],-,-,-,-,0
O=[N+]([O-])c1c(Nc2cccc(O)c2)cc(Cl)c2nonc12,-,0,0,-98,-,-
O=S(=O)(Nc1ccc(-c2csc(-c3ccccc3)n2)cc1)c1ccc(F)cc1,0,0,0,0,0,0
O=C(Cl)c1cccc(C(=O)Cl)c1,0,-,-,-,-,0
